Most compounds without a hit are left out; they make up all but 6.9% or so of the library.
JMJD2A Tudor: inhibitors of human JMJD2A Tudor domain; Potency, µM (top dose mostly 114 µM), inactives show at the highest dose activity change, negative = inhibition, most hits filed as inhibitors; AlphaScreen JMJD2A-Tudor / H3K4me3 peptide binding; AID 504339; 390,000 compounds, 4.4% hits; further: on the % scale 0 is the no-effect control and ±100 the full control effect; nearly all actives have a fitted effect of over 50% in size
HP1b binding inh: inhibitors of HP1-beta chromodomain binding to methylated histone tails; AlphaScreen HP1-beta / biotin-H3K9me3 peptide binding; Potency, µM (series often up to 114 µM), for the others: top-dose activity change, negative = inhibition, usual class: inhibitors; AID 540317; P83916; 390,000 compounds, 0.56% hits; further: nearly all actives have a fitted effect of over 70% in size
Target sequence (P83916 whole entry, looked up): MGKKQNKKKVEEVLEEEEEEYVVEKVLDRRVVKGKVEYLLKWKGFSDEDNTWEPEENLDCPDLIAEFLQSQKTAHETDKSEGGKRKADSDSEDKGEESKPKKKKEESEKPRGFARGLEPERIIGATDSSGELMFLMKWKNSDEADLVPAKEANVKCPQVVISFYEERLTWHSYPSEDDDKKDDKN
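Compound inhibition of the preformed complex between 50 nM HP1-beta and 50 nM biotinylated H3K9me3 peptide was read by AlphaScreen. Buffer was PBS pH 7.4 with 0.01% Tween-20. Incubations ran 30 min at room temperature, with 10 ug/mL donor/acceptor beads.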
L3MBTL1 block: blocks human L3MBTL1; Q9Y468; AlphaScreen L3MBTL1–H3K9me1 peptide binding; Potency, µM (doses to about 57.1 µM), without a hit: top-dose activity, negative = inhibition, most hits filed as inhibitors; 230,000 compounds, 0.66% hits; AID 485360; further: on the % scale 0 is the no-effect control and ±100 the full control effect; nearly all actives have a fitted effect of over 60% in size
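First, the protein-peptide complex forms for 30 min at room temperature (L3MBTL1 50 nM, biotinylated H3K9me1 peptide 75 nM). Next, compounds are pin-transferred and incubated 30 min. Finally, AlphaScreen beads are added and read after 30 min.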
BAZ2B inh: blocks human BAZ2B; AID 504333; Q9UIF8; Potency, µM (highest dose often 114 µM), without a hit: top-dose activity change, negative = inhibition, hits mostly inhibitors; AlphaScreen BAZ2B-H3K14Ac peptide displacement; 360,000 compounds, 4.4% hits; further: on the % scale 0 is the no-effect control and ±100 the full control effect; nearly all actives have a fitted effect of over 60% in size
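Multi-concentration screen (max 110 uM) measuring displacement of acetylated histone H3 peptide from BAZ2B by AlphaScreen, using 50 nM protein, 50 nM peptide and 10 ug/mL streptavidin donor plus Ni-chelate acceptor beads.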
PLK1 PBD inh: PLK1 (human) polo-box domain binding inhibition; P53350; Plk1 PBD binding of FITC phosphopeptide, fluorescence polarization; Potency, µM, for the others: max response, negative = inhibition, usual class: inhibitors; 360,000 compounds, 2.8% hits; AID 720504; further: series mostly up to about 57 µM; on the % scale 0 is the no-effect control and ±100 the full control effect; nearly all actives have a fitted effect of over 65% in size
VDR inh: blocks the human vitamin D receptor. P11473. VDR-SRC2-3 peptide fluorescence polarization, 2 h. Potency, µM, for inactives: max response, negative = inhibition, usual class: inhibitors. 400,000 compounds, 0.93% hits; further: on the % scale 0 is the no-effect control and ±100 the full control effect
Target sequence (P11473 whole entry, looked up): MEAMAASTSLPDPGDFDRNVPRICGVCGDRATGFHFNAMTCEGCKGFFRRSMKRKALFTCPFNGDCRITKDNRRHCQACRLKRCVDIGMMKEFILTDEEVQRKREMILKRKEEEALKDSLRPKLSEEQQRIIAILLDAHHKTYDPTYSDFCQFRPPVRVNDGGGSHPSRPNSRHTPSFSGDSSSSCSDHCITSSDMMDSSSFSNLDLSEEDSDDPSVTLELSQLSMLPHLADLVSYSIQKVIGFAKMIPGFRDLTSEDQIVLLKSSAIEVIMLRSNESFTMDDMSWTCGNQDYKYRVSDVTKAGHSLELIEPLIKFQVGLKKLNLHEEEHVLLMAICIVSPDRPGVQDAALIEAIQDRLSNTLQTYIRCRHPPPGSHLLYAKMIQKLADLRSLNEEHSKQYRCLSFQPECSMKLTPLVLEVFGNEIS
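Measured by FP: displacement of SRC2-3 coactivator peptide from VDR by library compounds, following a two-hour ambient incubation.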
* hit, by the source's call; ? = inconclusive; . = no result shown; ! = not active in a repeat; [ ] = another dose, or the depositor's remark. The call rests on the fitted dose curve; in most records, active means well fitted curve in the direction sought with a large enough effect; inconclusive means small, poorly fitted or top-dose-only effect, or another doubt; inactive means no such curve, though single readings can be large; an effect the other way counts as inactive or inconclusive. Potency means the concentration at half of the fitted maximal effect.

SMILES | JMJD2A Tudor | HP1b binding inh | L3MBTL1 block | BAZ2B inh | PLK1 PBD inh | VDR inh
O=[N+]([O-])c1cc(O)c2ncccc2c1 | 18µM* | 30% | . | 5.6µM* | -4% | 2%
C/C(CC(=O)NC1CCCCC1)=N\NC(=O)c1ccc(Br)cc1 | 1% | 37% | . | 2% | 0% | -2%
CCOc1cc(-c2nc(-c3ccc(-c4ccc(C)cc4)nc3OC)no2)cc(OCC)c1OCC | 1% | 33% | . | 1%[57.1 µM] | . | 13%
O=C1c2ccccc2/C(=C\c2ccc(Br)s2)N1c1ccccc1 | -31% | 18% | -12% | . | -1% | -8%
COc1ccc(NC(=O)c2nc(S(=O)(=O)Cc3cccc(C)c3)ncc2Cl)c(OC)c1 | -14% | 48% | . | -37% | -9% | -23%
Cc1ccc(CNC(=O)Cc2c(C)c3c(cc(C)c4c(C)coc43)oc2=O)cc1 | -8% | 19% | . | -2% | . | 3%
COc1ccc2c(c1)C(=NNc1ccc(C(=O)O)cc1)c1cc(OC)ccc1-2 | 50µM* | ? | . | 40µM* | ? | -10%
CCOC(=O)CCc1c(C)nc(SCc2ccc(C(=O)O)cc2)c(C#N)c1C | -5% | 43% | 1% | 2% | -17% | -16%
CC(C)NC(=O)C(c1ccc(F)cc1)N(C(=O)CCC(=O)Nc1ccccn1)c1cccc(F)c1 (stereo not drawn) | -7% | 8% | . | 0% | -14% | 4%
Cc1cc2c(cc1S(=O)(=O)CCC(=O)N1CCCC(C)C1)OCC(=O)N2 (stereo not drawn) | -27% | 18% | . | -34% | . | -8%
COc1ccc(CC(=O)n2[nH]c(=O)ccc2=O)cc1OC | 8.9µM* | 8.9µM* | 3% | -32% | 6.7µM* | 45µM*
CN1CCN(C(=O)CCN2C(=O)/C(=C\c3ccc(Cl)cc3Cl)SC2=S)CC1 | 16µM* | ? | -8% | ? | 42µM* | 2%
O=C1CCCCCN1C(=O)c1ccc(C(=O)N2CCCCCC2=O)cc1 | -18%[11.4 µM] | -10% | 3% | 3% | 30µM* | -2%
CC1CCN(C(=O)Nc2ccc3nc(-c4ccco4)c(-c4ccco4)nc3c2)CC1 | 13µM* | 11µM* | . | . | . | ?
Cc1ccc(S(=O)(=O)NC(=O)Nc2ccc(N(C)C)cc2)cc1 | 22µM* | 18µM* | . | 14µM* | -13% | ?
COc1ccc(CCNC(=O)CCCOc2ccc(Cl)cc2)cc1OC | -22% | 21% | 4% | -6% | -16% | -6%
COc1cc2[nH]c(=S)nc(NCCc3ccc(C)cc3)c2cc1OC | ? | 13% | 0% | -11% | 30µM* | -7%
O=C1/C(=C/c2ccccc2)CCc2ccc(Cl)nc21 | -8% | -1% | . | . | -12% | 50µM*
O=C(C(Cl)Cl)N1CCN(Cc2ccccc2)CC1 | 6% | 30% | -3% | -2% | 0% | -7%
COC(=O)c1ccc(COC(=O)c2ccc(SC)cc2OC)cc1 | 36% | 39% | 24% | 33% | 27µM* | ?
CN(C)c1ccc(CNc2nc(-c3ccco3)nn2S(C)(=O)=O)cc1 | -34% | 25% | . | ? | . | 12%
Cc1ccc(C)c(N2CCN(C(=O)c3cc4c(=O)n(Cc5cccnc5)ccc4nc3C)CC2)c1 | -18% | 48% | . | -18% | . | 9%
COc1ccc(C(c2nnnn2Cc2ccccc2)N2CCN(C(=O)c3ccco3)CC2)cc1OC (stereo not drawn) | ? | 38% | 8% | ? | -5% | -6%
COc1cccc(Nc2ncc3nc(-c4ccc(Cl)cc4)c(=O)n(C4CC4)c3n2)c1 | . | . | . | . | . | -17%
COc1ccc(CCNC(=O)CCCOc2ccc(C)cc2)cc1OC | ? | ? | -1% | 8% | 24µM* | 50µM*
SMILES | JMJD2A Tudor | HP1b binding inh | L3MBTL1 block | BAZ2B inh | PLK1 PBD inh | VDR inh
CCc1ccc(C(=O)c2cn(CC(=O)Nc3ccc4c(c3)OCO4)c3ccc(OC)cc3c2=O)cc1 | 8.9µM* | -10% | . | 79µM* | . | 1%
COc1ccccc1NC(c1ccc(Cl)cc1)c1nnc(-c2cccc(F)c2)o1 (stereo not drawn) | -8% | 20% | . | -24% | . | -11%
CN(C)CC(C)(C)CNS(=O)(=O)c1ccc(Cl)c(Cl)c1 | 18µM*! | -11% | 3% | ? | 19µM*! | -23%
CCn1cc(C(=O)Nc2ccccc2C(=O)OC)cn1 | -7% | 35% | . | . | 4% | -14%
O=C1CCN(CCc2ccccc2)CCN1CCSc1ccccc1 | -20% | 21% | -2% | -8% | 3% | -13%
CCc1nc(SCC(=O)Nc2nnc(C(C)C)s2)n[nH]1 | -27% | 4%[57 µM] | . | . | ? | -21%
O=C(/C(=N\Nc1ccc(Br)cc1)Sc1nnnn1-c1ccccc1)c1ccccc1 | -34% | 1% | -14% | ? | -23% | -4%
O=c1cc(CSc2ccccc2)[nH]c(=S)[nH]1 | 89µM* | 50% | 8% | -10% | -16% | -6%
CC(=O)ON(C(C)=O)S(=O)(=O)c1ccc(Cl)cc1 | . | . | . | . | . | -1%
O=C(NCc1ccc(F)cc1)N1[C@H]2CC[C@@H]1C=C(c1ccc(F)cc1OCc1ccccc1)C2 | . | . | . | . | -12% | .
CNC(=S)NCCc1cc2c(OC)ccc(OC)c2[nH]c1=O | 18µM* | 8% | . | . | 19µM* | ?
CC(=O)ON=C1C=CC(=C(C#N)c2ccccc2)C=C1 | . | . | . | . | 2.4µM* | .
C=CCOC(=O)C(=O)/C=C/c1coc2ccccc2c1=O | -26% | 9% | 1% | ? | ? | 14µM*
COC(=O)c1ccccc1NC(=O)Cn1c(=O)n(CCCC(=O)NCCc2ccc(OC)c(OC)c2)c(=O)c2ccccc21 | -10% | 33% | . | 2% | . | 10%
CCn1nc(C)c(CNC(=O)c2ccc(OC3CCN(Cc4ccccn4)CC3)cc2)c1C | -10% | 11% | . | 79µM* | -4% | -6%
CCN1CCN(C2=C(NS(=O)(=O)c3ccc(C)cc3)C(=O)c3ccccc3C2=O)CC1 | -35% | 6% | . | ? | -21% | -3%
O=S(=O)(c1cccs1)N1CCN(CC(O)COC2CCCc3ccccc32)CC1 (stereo not drawn) | 4µM* | ? | 5% | 50µM* | -1% | 0%
O=C(COc1ccccc1[N+](=O)[O-])N(Cc1cccc(Br)c1)C1CCS(=O)(=O)C1 (stereo not drawn) | -15% | 8% | . | -26% | -17% | -2%
O=C1CN(Cc2ccccc2)C(=NCc2ccco2)S1 | 79µM* | -14% | -6% | ? | -16% | -27%
Cc1ccc(Oc2ccc(NC(=O)CSc3n[nH]c(N)n3)cc2)cc1 | -20% | 13% | -6% | -19% | -3% | -24%
O=C(O)c1cccc(Nc2ccc3nonc3c2[N+](=O)[O-])c1 | -17% | 21% | . | -20% | -11% | -3%
CN(C)c1ccc(C(=S)NC2CCCCC2)cc1 | ? | ? | ? | -34% | 13µM* | ?
Cc1ccc(C)c(OCC(O)CN2CCN(CCN3C(=O)c4cccc5cccc(c45)C3=O)CC2)c1 (stereo not drawn) | ? | -38% | -9% | 50µM* | 23% | -5%
